Screens (PubChem BioAssay)
INS promoter inh: TRM-6 insulin promoter activity inhibition. 130,000 tested, 0.9% active. inhibition, % at 2 µM. TRM-6 cells (human fetal islet line), insulin promoter-eGFP reporter, imaging; reporter expression induced with tamoxifen;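 active means inhibition above the mean plus 3 SD, with well images judged a real hit on visual review, cut at about 60% in these data, passing the limit was not always enough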
HCT116 PTEN-null: PTEN-deleted cell growth suppression. HCT116 PTEN-null viability, CellTiter-Glo, 60 h; stronger effect = lower value. viability, % at 10 µM. 140,000 tested, 1.2% active;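 active means viability at or below a set limit, 4 SD under the median of all tested compounds, cut at about 3.7% in these data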;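 further: PTEN knockout HCT116 line with beta catenin targeted HCT116 as companion control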
Lmaj promast: inhibitors of Leishmania major promastigote growth; inhibition, % at 10 µM; 200,000 tested, 9% active; Leishmania major promastigotes, resazurin fluorescence viability; in the data active means inhibition above about 50%;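 further: promastigotes grown with compound for 44 hours at 28 °C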
Autophagy HCS: autophagy modulation, high-content screen; MEF GFP-LC3 puncta imaging; test concentration mostly 10 µM; 190,000 tested, 0.98% active; calls only at 10 µM (by protocol);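 active means percentage of spot-positive cells more than 3 SD above its plate mean, without a fluorescence outlier flag or 80% toxicity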;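 further: spot-positive cell cutoff set from DMSO-treated cells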
Insulin prom up: MIN6 insulin promoter up-regulation; z-score at 5 µM; MIN6 insulin promoter-GFP reporter, high-content imaging; stronger effect = higher value; 190,000 tested, 0.3% active;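 active means z-score above 3 at 5 µM with at least 500 cells counted in the well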
HCT116 bCat-KO: beta-catenin-lacking colon tumor cell growth suppression; HCT116 beta-catenin knockout viability, CellTiter-Glo, 60 h; stronger effect = lower value; viability, % at 10 µM; 140,000 tested, 1.5% active;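 active means viability at or under a set limit, the compound median less 4 SD, cut at about 6% in these data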;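 further: 0% = Hyamine 1622 control at 20 µM and 100% = untreated cell control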
Active calls of the source: *; i = inactive; ? = inconclusive; . = no result shown; + = active, no number. Compounds with a hit are over-represented: about 9.6% of the library has one in this group of screens.

SMILES	INS promoter inh	HCT116 PTEN-null	Lmaj promast	Autophagy HCS	Insulin prom up	HCT116 bCat-KO
COc1ccc(Br)cc1S(=O)(=O)N1CC(C)OC(C)C1 (stereo unspecified)	-48	94	-7	i	.	91
C/C(=N\NC(=S)Nc1ccc(F)cc1)c1ccc2c(c1)OCCO2	-7	19	77*	i	-0.33	27
CCCCNC(=O)/C(C#N)=c1\s/c(=C\c2ccccc2OC(F)F)c(=O)n1CCCOC	.	86	0	+	4.5*	92
O=C(NC(=S)NCCCN1CCOCC1)c1ccc(Br)cc1	8	.	86*	i	0.03	.
Cc1ccccc1CSCc1ccc(C(=O)NCCCN2CCOCC2)o1	47	.	11	i	-0.64	.
OCCN1CCN(CC(O)COc2ccc3c(c2)OCO3)CC1 (stereo unspecified)	-10	94	-2	i	0.35	105
CC1CCCC(C)N1C(=O)COC(=O)c1cc(Br)ccc1Cl (stereo unspecified)	47	.	6	i	-1.3	.
CCOC(=O)N1CCN(Cc2ccc(O)c3ncccc23)CC1	.	.	0	i	-0.26	.
Cc1ccc(N2CCN(/N=C/c3c(C)nn(-c4ccccc4)c3Cl)CC2)cc1	-4	93	89*	i	0.61	80
Cn1c(-c2ccc3c(c2)OCO3)cnc1NCc1cccc(Cl)c1	.	70	93*	i	0.27	87
CC1CC(C)(C)NC(=S)N1CCCC(=O)N1CCN(c2ccccc2F)CC1 (stereo unspecified)	-16	100	61*	i	-0.53	91
O=C1N=C2SCCN2/C1=C\c1ccccc1Cl	.	90	100*	i	0.42	98
CC(C)(C)NC(=O)CN(C(=O)CNS(=O)(=O)c1ccccc1)c1ccc2c(c1)OCCO2	25	94	1	i	-1.1	103
O=C(NNC(=O)C12CC3CC(CC(C3)C1)C2)c1cnccn1	26	21	89*	i	-0.04	18
O=C(CN1CCCc2ccccc21)N/N=C/c1ccc(O)cc1O	.	50	98*	i	-0.39	48
Nc1cc(OCC(F)(F)F)cc([N+](=O)[O-])c1	-8	102	-7	i	0.16	105
Cc1nc2cc(C(F)(F)F)ccc2n1C1CCN(CC(=O)N2CCCC2)CC1	.	.	-7	i	0.02	.
COc1cc(NC(c2ccccc2)c2ccccc2)cc(OC)c1OC	.	.	96*	i	1.2	.
CCn1c(=O)cc(SCC(=O)N2CCN(c3ccccc3F)CC2)c2ccccc21	21	80	53*	i	-0.14	81
Fc1cccc(Cl)c1-c1nnc2ccc3ccccc3n12	-91	.	36	i	-0.29	.
Cc1csc(NC(=O)CN(C)S(=O)(=O)c2cccc3cccnc23)n1	.	88	0	i	3*	87
CCC(=O)NC(c1ccc(OC)c(OC)c1)c1cc(Cl)c2cccnc2c1O (stereo unspecified)	.	.	90*	i	-1.5	.
CCCOc1ncnc2c1[nH]c1ccccc12	35	53	47	i	-0.81	46
O=C(Nc1nc(-c2ccccn2)cs1)c1ccc(Cl)s1	.	16	100*	i	1.4	8
COc1ccc(C(=O)CC(=O)C(=O)NCCc2cccc(C)c2)cc1	-10	91	64*	i	0.13	102
SMILES	INS promoter inh	HCT116 PTEN-null	Lmaj promast	Autophagy HCS	Insulin prom up	HCT116 bCat-KO
CC(C)OC(=O)c1ccc(NC(=O)Cn2c(-c3nonc3N)nc3ccccc32)cc1	23	71	51*	i	0.06	73
CC1CCc2cc(F)ccc2N1C(=O)CCl (stereo unspecified)	-7	.	75*	i	0.51	.
O=C(Cc1ccccc1)NCC(=O)OC(c1ccccc1)c1ccccc1	.	.	0	i	-0.81	.
Cc1c(NC(=O)CN2CCN(c3ccc([N+](=O)[O-])cc3)CC2)c(=O)n(-c2ccccc2)n1C	-7	.	-1	i	-3.5	.
CCOc1ccc(C(C)=O)cc1N1C(=O)C2C(C1=O)C1C=CC2C12CC2 (stereo unspecified)	40	96	-4	i	1.1	91
CCc1ccccc1S(=O)(=O)Cc1ccc(C(=O)NCc2ccc3c(c2)OCO3)o1	.	83	8	i	0.84	88
Cc1noc(C)c1CSc1nc2ccccc2nc1NS(=O)(=O)c1ccc(Cl)cc1	.	54	-4	i	0.18	62
COC(=O)Nc1nc2ccc(-c3n[nH]c(=O)c4ccccc34)cc2[nH]1	-56	72	8	i	0.33	68
COc1ccc(-c2nc(-c3cccc(C)c3)nc(Cl)c2C#N)cc1	-127	80	26	i	1.5	94
O=C1N/C(=N/Nc2ccccc2)S/C1=C\c1ccccc1	.	102	28	i	3.2*	86
O=C(c1cccs1)N1CCN(C2CCN(Cc3ccccc3)CC2)CC1	-3	110	91*	i	-1.1	99
Cc1ccc(C(=O)NCCNc2ccc([N+](=O)[O-])cc2C(F)(F)F)cc1	.	81	81*	i	-0.43	72
O=c1c2c3c(sc2n2cnnc2n1Cc1ccccc1)CN(Cc1ccccc1)CC3	44	.	100*	i	-0.16	.
Cc1cnc(CN2CCc3c([nH]c4ccccc34)C2C2CCCCC2)[nH]1 (stereo unspecified)	-85	.	54*	i	0.48	.
CCN(CC)CCCOC(=O)C(c1ccccc1)c1ccccc1	.	.	86*	i	0.92	.
CCOC(=O)c1cc2c(=O)n3ccccc3nc2n(CCOC)c1=NC(=O)c1ccncc1	32	91	20	i	-0.2	88
CC(C)(C)NC(=O)c1cccc(NC(=O)c2ccc(NC(=O)c3ccco3)cc2)c1	100*	57	5	i	-0.27	68
Cc1ccc(OCCN2CCCCCC2)c(C)c1	-58	77	96*	i	0.01	86
CN1CC(c2ccccc2)C2(SC(=S)N(Cc3ccco3)C2=O)C12C(=O)Nc1ccccc12 (stereo unspecified)	-29	69	98*	i	-0.2	61
CCOC(=O)N1CCC(N(CCN(C)C)C(=S)Nc2cccc(SC)c2)CC1	6	.	23	i	-0.63	.
Oc1oc(-c2ccccc2)nc1C=Nc1ccccc1	-16	88	-5	i	.	95
COc1ccccc1/C=C1\CCCC2=C1Nc1nnnn1C2c1ccccc1OC (stereo unspecified)	?	1.7*	79*	i	0.25	4.0*
Cc1cc(-c2ccccc2)nc(Cl)c1C#N	0	86	70*	i	-0.04	86
CCCCCc1ccc(OCCCC[n+]2ccc(C)cc2)c(CCCCC)c1	.	.	100*	i	?	.
O=C(CSC1CS(=O)(=O)c2cc([N+](=O)[O-])ccc21)NNC(=O)c1ccccc1 (stereo unspecified)	.	.	.	.	0.5	.
C=CCNC(=O)C(=O)N/N=C/c1cccc(Br)c1	-33	.	-4	i	0.5	.
CCOC(=O)N1CCN(C(=O)CN(c2ccccc2OC)S(=O)(=O)c2ccc(C)cc2)CC1	.	102	-6	i	0.42	99
COC(=O)Nc1ccc(S(=O)(=O)N2CCCC(C(=O)NC3CCS(=O)(=O)C3)C2)cc1 (stereo unspecified)	35	99	58*	i	0.35	87
Cn1c(/C=C/c2ccc([N+](=O)[O-])o2)nc2ccccc2c1=O	5	1.5*	100*	i	-2.3	1.8*
